# The list is not random: actives were taken first. Their share in the collection is about 1.3%.
# BRCA1 expr up = BRCA1 expression activation | MCF7-BRCA1-FFLuc reporter, luminescence, 48 h; response scale: scaled: vehicle 0%, 10 µM genistein 100% | Potency, µM (highest dose often 46.1 µM), for the others: at the highest dose activation, usual class: activators | 380,000 compounds, 1.1% hits | AID 624202; note: potency is the fitted concentration of half-maximal effect; nearly all actives have a fitted effect of over 80% in size
#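 MCF7 cells carrying a BRCA1-firefly luciferase reporter (2000 cells/well, phenol-red free MEM) were attached for 2 h at 37 °C, then given compounds for 48 h. Luminescence was read 15 min after luciferase reagent; activity normalized to genistein (10 microM) and DMSO.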
# Apoferritin bind = binds horse apoferritin like a general anesthetic; Potency, µM (top dose mostly 77.5 µM), without a hit: at the highest dose activity change, negative = displacement, actives largely listed as inhibitors; apoferritin/1-aminoanthracene competitive binding, fluorescence; AID 485281; 350,000 compounds, 0.074% hits; P02791; note: potency is the fitted concentration of half-maximal effect; % is set by controls: 0 for no effect and ±100 for the full control effect; nearly all actives have a fitted effect of over 20% in size
# Target sequence (P02791 2-175 limits assumed): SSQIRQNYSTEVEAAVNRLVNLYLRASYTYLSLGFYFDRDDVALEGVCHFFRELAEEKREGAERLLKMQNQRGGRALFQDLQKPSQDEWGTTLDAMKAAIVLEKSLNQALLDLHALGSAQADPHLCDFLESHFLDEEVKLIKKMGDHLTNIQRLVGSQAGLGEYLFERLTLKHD
#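 Horse-spleen apoferritin (10 uM) in 50% saturated 1-aminoanthracene in PBS was incubated 10 min at room temperature with compound. Fluorescence (ex 380, em 535 nm) was normalized to free and bound 1-AMA, with concentration-response fitted by a four-parameter Hill equation.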
# IL2 activator = activators of IL-2; IL-2 activation reporter assay, cell-based qHTS; stimulated with anti-CD3/CD4/CD28 beads; in transgenic mouse T cells; 360,000 compounds, 0.065% hits; activation, % (series mostly up to about 46 µM); in the data active = activation above about 50%; inconclusive = mostly about 30% to 49%; note: 0% is about no effect
#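 Screening format: compound pinned onto unstimulated transgenic mouse T cells, 60 min incubation, then anti-CD3/anti-CD4/anti-CD28 bead stimulation for 18 hours at 37 degrees C, followed by EGFP and DsRed detection.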
# a7 integrin act = integrin-mediated muscular dystrophy alleviation activation. 350,000 compounds, 0.064% hits. Potency, µM (doses to about 38.3 µM), without a hit: at the top dose activation, hits mostly activators. alpha7betagal myoblasts, beta-gal FDG fluorescence, 48 h;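 note: potency is the fitted concentration of half-maximal effect; 100% = response of the positive control SU9516; nearly all actives have a fitted effect of over 60% in size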
#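 Alpha7betagal+/- myoblasts (passage 13) were plated 16-24 hr, then exposed to compounds (1:260 dilution of DMSO stock) for 48 hours at 37C. After MPER lysis, β-galactosidase reporter activity was read as FDG fluorescence (ex 480/em 540) after 30 minutes.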
# PKM2 act = activators of human pyruvate kinase M2 | Potency, µM (highest dose often 57.5 µM), for inactives: top-dose activation, usual class: activators | P14618 | purified PKM2, Kinase-Glo ATP luminescence, activation; response scale: 0% is enzyme alone, no compound | 260,000 compounds, 0.34% hits; note: potency is the fitted concentration of half-maximal effect; % is set by controls: 0 for no effect and ±100 for the full control effect; nearly all actives have a fitted effect of over 55% in size
#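 ATP formation by purified human PK-M2, quantified via coupled luciferase luminescence after 1 h at room temperature with 0.1 mM ADP and 0.5 mM PEP final.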
# Numbers without * were called inactive; ? = inconclusive; . = no result given; [ ] = another dose, or the depositor's remark. Unless noted, calls come from the whole dose curve; as a rule, active = well fitted curve in the direction sought with a large enough effect; inconclusive = small, poorly fitted or top-dose-only effect, or another doubt; inactive = no such curve, though single readings can be large; an effect the other way counts as inactive or inconclusive.
SMILES,BRCA1 expr up,Apoferritin bind,IL2 activator,a7 integrin act,PKM2 act
Fc1cccc(CSc2ncnc3c2ncn3C2CCCCO2)c1 (stereo not given),?,.,-1.0,10.9%,.
COc1ccc(CNCc2ccccc2)cc1COc1ccc(NC(C)=O)cc1,0.0%,.,.,.,.
OCCN1CCN(C(c2cccs2)c2ccc3cccnc3c2O)CC1 (stereo not given),.,31.6µM*,.,.,17.4%
Cc1ccccc1-c1nnn(CC(=O)N2CCN(S(=O)(=O)c3ccc(Cl)cc3)CC2)n1,0.7%,-6.3%,-0.1,-7.1%,?
COC(=O)Nc1ccc(OCc2ccccc2)cc1,12.6µM*,-6.3%,2.2,12.0%,2.6%
CC1(C)CCC(=O)N2CC[C@H]3C[C@H](OC(=O)Nc4ccccc4)C[C@@H]1[C@H]32,?,-11.0%,-1.0,-19.6%,-10.1%
CC(C)CN(C)C(=O)CCc1nnc(Cc2cccc(C(F)(F)F)c2)o1,10µM*,-16.7%,-0.1,12.1%,1.0%
O=C(COC(=O)Cn1cnc2ccccc21)Nc1ccc(Br)cc1,10.2%,.,1.2,7.0%,.
COc1cc(CN2CCNC(=O)C2CC(=O)N2CCCCO2)cc(OC)c1 (stereo not given),-2.1%,-11.2%,-2.9,0.0%,8.4%
O=C1CCc2cc(S(=O)(=O)N3CCN(c4ccccc4F)CC3)ccc2N1,-44.2%,-20.0%,2.2,-33.1%,3.8%
N/C(=N\OC(=O)c1ccccc1[N+](=O)[O-])c1ccccn1,5.01µM*,-5.5%,0.1,2.1%,-13.7%
COC(=O)CN(c1ccc(C)cc1)S(=O)(=O)c1ccc2c(c1)n(C)c(=O)c(=O)n2C,-11.8%,-8.7%,-2.8,-4.2%,15.8µM*
Cn1c(=O)n(C)c2cc(NS(=O)(=O)c3ccc(F)cc3)c(NCc3ccccc3)cc21,.,-5.3%,.,.,.
O=C(O)/C=C/C(=O)Nc1ccc2c(c1)C(=O)c1ccccc1C2=O,11.2µM*,-6.1%,0.7,-45.3%,-33.9%
CCCCOc1ccc(-c2ncc(N)cn2)cc1,2.51µM*,-7.2%,0.4,-3.4%,-4.0%
C/C(N)=C(/C#N)C(=O)COC(=O)C1CCC(C(C)(C)C)CC1 (stereo not given),-25.6%,35.5µM*,-2.7,-46.1%,3.8%
CC(=O)c1cccc(S(=O)(=O)N2CCN(c3nc(-c4cccs4)nc4ccccc34)CC2)c1,0.1%,.,.,.,.
COc1ccc(NC(=S)NC(=O)c2ccc(Br)o2)cc1,6.31µM*,-16.3%,0.0,19.7%,0.5%
O=C(Cc1ccccc1)Nc1ccc(NC(=O)c2ccccc2)nc1,12.6µM*,-6.6%,-1.5,?,-8.8%
COC(=O)c1c(-c2ccc(C)cc2)csc1NC(=O)C1CC=CCC1C(=O)O (stereo not given),11.2µM*,-2.0%,1.4,?,-0.6%
Clc1cccc(CSc2ncnc3c2ncn3C2CCCCO2)c1 (stereo not given),5.62µM*,.,0.3,8.3%,.
O=C(N/N=C/c1cccc([N+](=O)[O-])c1)c1ccc(Br)cc1,2.5%,-5.5%,1.2,24.2%,1.5%
CCOC(=O)OCC1OC(c2ccccc2)C=CC1Oc1ccc2oc(=O)cc(C)c2c1 (stereo not given),.,6.5%[15.3 µM],.,.,.
COc1ccc(-c2csc(N)n2)cc1,10µM*,-8.7%,0.6,15.8%,-8.3%
CCCCOc1ccc(C(N)=O)cc1,0.0%,.,.,.,.
SMILES,BRCA1 expr up,Apoferritin bind,IL2 activator,a7 integrin act,PKM2 act
CC(=O)c1cccc(Nc2ccc(-c3ccccc3F)nn2)c1,11.2µM*,?,-0.3,1.1%,0.9%
CCS(=O)(=O)c1ncc(N(Cc2ccccc2)Cc2ccco2)c(C(=O)Nc2ccc(C)c(C)c2)n1,.,-11.1%,.,.,.
O=C(CN1CCOCC1)Nc1ccc(-c2nc3ccccc3[nH]2)cc1,11.2µM*,-10.2%,-1.3,6.9%,0.9%
Cn1cccc1/C=N/NC(=O)c1ccncc1,0.7%,3.5%,0.3,0.9%,-3.8%
CNC(=O)c1c(Cl)cnn1-c1ccc(F)cc1,102.2%,-1.4%,2.4,7.7%,-6.5%
Cc1c(NC(=O)c2ccc(Br)o2)cccc1C(=O)O,3.55µM*,-11.5%,0.0,2.1%[7.66 µM],5.7%
Cn1cccc1C(=O)N/N=C/c1c(Cl)cccc1Cl,6.31µM*,-5.0%,4.0,0.0%,.
Cc1ccc(Nc2ncccc2C(N)=O)cc1[N+](=O)[O-],5.62µM*,6.4%,-4.5,-32.1%,-1.4%
